# Assay outcomes as filed in PubChem BioAssay.
# The list is not random: actives were taken first. Their share in the collection is about 0.69%.
# A-T KAP1 phos = qHTS Assay for Identifying a Potential Treatment of Ataxia-Telangiectasia; F2112 A-T fibroblasts, KAP-1 phosphorylation AlphaLISA; neocarzinostatin DNA damage 30 min before lysis; AID 485349, 2010; 320,000 compounds, 0.19% hits; Potency, µM (top dose mostly 57.5 µM), inactives show at the highest dose activation, hits mostly activators; further: potency means the concentration at half of the fitted maximal effect; % of control where 0% means no effect; nearly all actives have a fitted effect of over 45% in size
#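 hTERT-immortalized A-T patient fibroblasts (F2112), 500 cells/well in OPTI-MEM, 1% FBS, got compounds for 60 min, then NCS for 30 min at 37C. Lysates were then assayed for phospho-KAP-1 by AlphaLISA (anti-pKAP1 donor, anti-KAP1 acceptor beads), 6 hr at 25C.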
# IL2 activator = qHTS of IL-2 Activators. IL-2 activation reporter assay, cell-based qHTS; stimulated with anti-CD3/CD4/CD28 beads; in transgenic mouse T cells. activation, % (series mostly up to about 46 µM). 360,000 compounds, 0.065% hits; in the data active means activation above about 50%; inconclusive means mostly about 30% to 49%; further: 0% is about no effect
#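 Unstimulated transgenic mouse T cells preincubated 60 min with compound, then stimulated with anti-CD3/anti-CD4-coated beads plus anti-CD28 for 18 h at 37 degrees C. IL-2 response read as EGFP and DsRed fluorescence by plate cytometry.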
# PKM2 act = qHTS Assay for Activators of Human Muscle isoform 2 Pyruvate Kinase | purified PKM2, Kinase-Glo ATP luminescence, activation; response scale: 0% is enzyme alone, no compound | Potency, µM (titrated, usually from 57.5 µM), for inactives: top-dose activation, usual class: activators | 260,000 compounds, 0.34% hits | AID 1631, 2009; further: potency means the concentration at half of the fitted maximal effect; on the % scale 0 is the no-effect control and ±100 the full control effect; nearly all actives have a fitted effect of over 55% in size
# Target sequence (P14618 whole entry, looked up, canonical isoform): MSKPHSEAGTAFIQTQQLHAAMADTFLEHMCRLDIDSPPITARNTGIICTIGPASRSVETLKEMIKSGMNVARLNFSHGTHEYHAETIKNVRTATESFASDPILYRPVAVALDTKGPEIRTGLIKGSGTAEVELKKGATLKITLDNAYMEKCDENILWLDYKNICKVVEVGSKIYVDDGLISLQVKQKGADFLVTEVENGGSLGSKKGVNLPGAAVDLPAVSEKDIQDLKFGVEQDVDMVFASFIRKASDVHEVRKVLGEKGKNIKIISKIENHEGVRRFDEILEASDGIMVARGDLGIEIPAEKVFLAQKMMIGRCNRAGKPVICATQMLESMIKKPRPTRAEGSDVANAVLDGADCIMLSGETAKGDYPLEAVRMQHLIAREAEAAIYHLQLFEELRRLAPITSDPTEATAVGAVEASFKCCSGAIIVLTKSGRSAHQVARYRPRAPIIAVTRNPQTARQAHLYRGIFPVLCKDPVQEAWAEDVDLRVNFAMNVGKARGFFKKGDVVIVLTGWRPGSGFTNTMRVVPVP
#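 Kinase-Glo luminescence reports ATP generated from ADP (0.1 mM) and PEP (0.5 mM) by purified hPK-M2 after 1 h at room temperature, pH 7.2 imidazole buffer; intermediate enzyme activity allows detecting inhibitors and activators.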
# Tb PFK block = qHTS Assay to Find Inhibitors of T. brucei phosphofructokinase; T. brucei PFK, ADP-Glo luminescence; Potency, µM (highest dose often 57.5 µM), for the others: at the highest dose activity, negative = inhibition, hits mostly inhibitors; 330,000 compounds, 0.17% hits; AID 485367, 2010;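 further: potency means the concentration at half of the fitted maximal effect; 0% = uninhibited 1x PFK enzyme wells and -100% = no-enzyme wells; nearly all actives have a fitted effect of over 60% in size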
#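 Compounds were pin-transferred as a titration series up to 57 uM into substrate buffer (0.5 mM F6P, 0.1 mM ATP, pH 8.0), then 1.25 nM PFK was added and reactions ran 45 min before ADP-Glo detection.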
# Integrin act MD = qHTS for Activators of Integrin-Mediated Alleviation for Muscular Dystrophy. AID 624291, 2012. Potency, µM (titrated, usually from 38.3 µM), for the others: at the top dose activation, actives largely listed as activators. 350,000 compounds, 0.064% hits. alpha7betagal myoblasts, beta-gal FDG fluorescence, 48 h;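 further: potency means the concentration at half of the fitted maximal effect; 100% = response of the positive control SU9516; nearly all actives have a fitted effect of over 60% in size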
#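 alpha7betagal+/- myoblasts (passage 13, 250/well) treated 48 h at 37C with compounds at 1:260 dilution of DMSO stock. Lysed, then beta-galactosidase activity read as FDG fluorescence (ex 480/em 540) after 30 min, with pre-read for autofluorescence.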
# TCR activator = Activators of T cell receptors: qHTS campaign. 330,000 tested, under 10 active. AID 504894, 2011. Potency, µM (series often up to 9.22 µM), inactives show at the highest dose activation of IL-2 secretion, actives largely listed as activators. primary human leukocytes, anti-CD3, IL-2 HTRF, 48 h; further: % of control where 0% means no effect
#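 TCR engagement came from a-CD3 beads alone, with compounds added to primary human leukocytes for 48 hr. Secreted IL-2 bridged europium cryptate- and d2-labelled anti-IL-2 antibodies, giving FRET emission at 665nm after 320nm excitation.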
# Active calls of the source: *; ? = inconclusive; nt = not tested or not shown; [ ] = dose if it differs, or a comment. Unless noted, the call rests on the fitted dose curve; in most records, active means well fitted curve in the direction sought with a large enough effect; inconclusive means small, poorly fitted or top-dose-only effect, or another doubt; inactive means no such curve, though single readings can be large; an effect the other way counts as inactive or inconclusive.
SMILES,A-T KAP1 phos,IL2 activator,PKM2 act,Tb PFK block,Integrin act MD,TCR activator
c1ccc(-n2ncc3c(NCc4ccco4)ncnc32)cc1,9%,-1,-4%,-2%,8%,-4%
COc1ccc(C=C(c2nc3ccccc3s2)c2nc3ccccc3s2)cc1O,28µM*,1,-9%,-3%,-41%,7%[46.1 µM]
Cc1cc(NC(=O)CSc2ncn(-c3ccccc3)n2)no1,-5%,1,25µM*,0%,-12%,5%
COc1ccc(-c2sc3ccccc3c2C#Cc2cncn2C)cc1,32µM*,0,nt,-1%,-26%,12%
Cc1ccc(NP(=O)(Nc2ccc(C)cc2)Nc2ccc(C)cc2)cc1,3%,-3,-6%,-5%,3.2µM*,6%
CC(=O)Nc1sc(N/N=C/c2ccc(O)cc2)nc1-c1ccc(C)cc1,0%,-1,18µM*,-3%,11%,-2%
S=C(c1ccc(-c2ccc(Cl)cc2Cl)o1)N1CCCCC1,-12%,-1,6%,0%,-18%,-2%
COc1ccc(C(=O)NNC(=O)c2ccccn2)cc1,13%,-1,-78%,15µM*,-2%,0%[46.1 µM]
CCOC(=O)[C@]12CCC=C1N(Cc1ccc(Cl)cc1Cl)C(=O)[C@H](CC(=O)NCCCN1CCCC1=O)C2,nt,1,nt,nt,nt,nt
C=C(C(=O)Oc1ccccc1C(C)(C)C)c1ccccc1,35µM*,nt,nt,0%,nt,nt
COCc1cc(C)nc(OC)c1C(N)=O,3%,-2,nt,-3%,-13%,-4%
O=C(CSc1n[nH]c(-c2cccnc2)n1)Nc1ccc([N+](=O)[O-])cc1Br,3%,1,13%,-1%,-6%,-65%
CCc1ccc(NC(=O)CSc2nc3n[nH]c(C)c3c(=N)n2-c2cccc(OC)c2)cc1,1%,-3,-7%,3%,-51%,2%[46.1 µM]
COC(=O)C1=C(C(=O)OC)[C@@H]2N(C)c3ccc(OC)cc3[C@@]23C[C@@H](C(=O)OC)N(C(C)=O)C3=N1,nt,nt,-6%[11.5 µM],nt,nt,nt
O=c1c2ccccc2[nH]c(=S)n1Cc1cccnc1,4%,-1,25µM*,-6%,-16%,-5%
c1ccc2c(c1)ccc1ccccc12,2%,-2,nt,9%,0%,18%
CCOC(=O)c1c(-c2ccco2)csc1NC(=O)CSc1nnc(N)s1,-5%,-2,13µM*,-9%,3%,3%
COc1ccc(C(=O)O/N=C(\N)c2ccccn2)cc1,1%,1,nt,15µM*,15%,3%
CCN1CCN(S(=O)(=O)c2ccc3c(c2)OCCO3)CC1,-5%,0,14%,-3%,9%,-6%
CC1=C(C(=O)OCc2ccccc2)C(c2ccc(C3CCCCC3)cc2)NC(=O)N1CCCCCC(=O)O (configuration not stated),nt,nt,6%,nt,nt,nt
COc1cccc(NC(=O)CSC2=C(C#N)C(c3ccco3)C3=C(CCCC3=O)N2)c1 (configuration not stated),-4%,-1,0.79µM*,4%,-30%,-3%
Brc1ccc(-c2csc(N3CCCCC3)n2)cc1,22%,nt,nt,0%,nt,nt
O=C(Nn1cnnc1)C(c1ccccc1)c1ccccc1,6%,-2,32µM*,0%,-14%,-8%
